An excerpt weighted towards active compounds, which were near 9.2% of everything screened.
ELG1 genotox = induces genotoxicity in HEK293T cells with luciferase-tagged ELG1; HEK293T ELG1-luciferase reporter, luminescence, 16 h; Potency, µM (doses to about 46 µM), inactives show at the highest dose activity change, positive = activation, actives largely listed as activators; hit rate 1.3% among 330,000; AID 504466; note: % of control where 0% means no effect; nearly all actives have a fitted effect of over 60% in size
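Reporter readout depends on ELG1 protein level, which increases with genetic stress. After 16 hr compound exposure at 37 °C, luciferase activity was quantified using ONE-Glo.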
NPC1 promoter act = NPC1 promoter activation; Huh7 NPC1 promoter luciferase reporter, 24 h; Potency, µM (titrated, usually from 9.22 µM), without a hit: top-dose activation, usual class: activators; hit rate 2.4% among 320,000; note: % of control where 0% means no effect; nearly all actives have a fitted effect of over 60% in size
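Readout is luciferase luminescence, reflecting NPC1 promoter activation in stably transfected Huh7 cells after 24 h compound exposure at 37 °C in reduced-serum medium with 10% FBS.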
FLuc modulator = firefly luciferase modulation, counter-screen for miR-21 project. AID 588342. Potency, µM (doses to about 57.5 µM), for the others: at the highest dose activity change, negative = inhibition, hits mostly inhibitors. P08659. purified FLuc, Km substrates, luminescence inhibition. hit rate 6.9% among 360,000;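 note: plate controls were vehicle for no effect and reference inhibitor for full effect; nearly all actives have a fitted effect of over 55% in size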
Target sequence (P08659 whole entry, looked up): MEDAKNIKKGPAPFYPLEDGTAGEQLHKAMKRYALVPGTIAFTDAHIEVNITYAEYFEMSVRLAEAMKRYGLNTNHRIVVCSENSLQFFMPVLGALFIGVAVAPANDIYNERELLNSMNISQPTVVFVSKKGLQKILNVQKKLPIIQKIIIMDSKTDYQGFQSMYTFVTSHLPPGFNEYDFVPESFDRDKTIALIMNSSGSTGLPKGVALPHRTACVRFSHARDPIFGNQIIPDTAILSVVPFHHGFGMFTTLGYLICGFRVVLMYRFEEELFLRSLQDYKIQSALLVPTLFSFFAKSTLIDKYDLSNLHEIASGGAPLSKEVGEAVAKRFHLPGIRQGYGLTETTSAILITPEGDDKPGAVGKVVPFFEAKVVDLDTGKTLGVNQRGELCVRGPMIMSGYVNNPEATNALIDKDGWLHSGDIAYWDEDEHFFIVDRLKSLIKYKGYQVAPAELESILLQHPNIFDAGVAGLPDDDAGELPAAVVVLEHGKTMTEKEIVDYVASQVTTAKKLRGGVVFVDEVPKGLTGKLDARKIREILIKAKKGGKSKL
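Purified P. pyralis luciferase (10nM final) with 10uM D-luciferin and 10uM ATP (Km levels) in 50mM Tris acetate pH 7.5, 10mM Mg acetate, 0.01% Tween-20, 0.05% BSA; qHTS 6-point titration, ~60 µM downward; luminescence read.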
Rab9 promoter act = activators of Rab9 promoter; Huh7 Rab9 promoter-luciferase reporter, luminescence, 24 h; Potency, µM (highest dose often 9.22 µM), without a hit: at the top dose activation, negative = inhibition, most hits filed as activators; hit rate 2.8% among 320,000; AID 485297; note: % of control where 0% means no effect; nearly all actives have a fitted effect of over 60% in size
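Quantitative HTS format; Huh7 Rab9-luciferase reporter cells (1500/well) receive compound 2 h post-plating, incubate 24 h at 37 °C, then get luciferase reagent for 10 min before luminescence reading.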
SMN2 splice up = enhancers of SMN2 splice variant expression; Potency, µM (highest dose often 46.1 µM), for the others: at the top dose activity change, positive = activation, most hits filed as activators; HEK293 SMN2-luciferase splicing reporter, luminescence, 30-36 h; hit rate 2.8% among 210,000; note: % of control where 0% means no effect; nearly all actives have a fitted effect of over 55% in size
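qHTS luciferase splicing reporter: luminescence rises when SMN2 exon 7 is included in transfected HEK293 cells. Compound exposure lasted 30-36 h at 37C, with 4.5 mM final sodium butyrate as control, followed by a ONE-Glo read.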
ELG1 repair inh = inhibitors of ELG1-dependent DNA repair in HEK293T cells; hit rate 2.3% among 330,000; HEK293T ELG1-luciferase reporter, luminescence, 16 h; DNA damage induced by 5-fluorouridine; Potency, µM (titrated, usually from 46.1 µM), inactives show top-dose activity change, negative = inhibition, most hits filed as inhibitors; note: % is set by controls: 0 for no effect and ±100 for the full control effect; nearly all actives have a fitted effect of over 55% in size
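Quantitative HTS, concentration-response format. 2,000 cells/well co-treated with 5-fluorouridine and compound, 16 hr in 5% CO2 at 37 °C; ONE-Glo luminescence read after 30 min.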
Starred values were filed as active, the others as inactive; ? = inconclusive; · = no result shown; [ ] = another dose, or the depositor's remark. Calls come from the whole dose curve; as a rule, active = well fitted curve in the direction sought with a large enough effect; inconclusive = small, poorly fitted or top-dose-only effect, or another doubt; inactive = no such curve, though single readings can be large; an effect the other way counts as inactive or inconclusive. Potency is the fitted concentration of half-maximal effect.

SMILES	ELG1 genotox	NPC1 promoter act	FLuc modulator	Rab9 promoter act	SMN2 splice up	ELG1 repair inh
NNC(=O)c1cc2c(ccc3ccccc32)o1	0%	-2%	-18%	-2%	-3%	15%
O=C(N/N=C/c1cccs1)c1cnccn1	9%	-1%	?	9%	-15%	?
CCOC(=O)c1cnc2nc(NCc3ccc(OCC)cc3)[nH]n2c1=O	·	·	?	·	8%	·
Cc1ccc(-n2c(C)cc(C(=O)COC(=O)c3ccc[nH]c3=O)c2C)cc1C	?	?	6µM*	?	7.1µM*	?
COc1ccc(C(=O)N2CCN(c3ccc([N+](=O)[O-])c(NCCc4ccc(OC)c(OC)c4)c3)CC2)cc1	0%	-31%	6%	-29%	-64%	?
O=C(O)c1ccc(N/N=C/c2ccc3nccnc3c2)cc1	?	-32%	0.38µM*	-38%	·	?
CCOc1ccc(-c2ccc(SCC(=O)Nc3nnc(C)s3)nn2)cc1	0%	?	0.3µM*	?	?	?
COC(=O)c1sc2cccc(F)c2c1S(=O)(=O)Nc1cc(OC)cc(OC)c1	·	·	-6%	·	·	·
O=C(COC(=O)c1cc(-c2cccc(Br)c2)nc2ccccc12)NCC1CCCO1 (configuration not stated)	7%	3%	?	0%	·	16%
O=C(Nc1c(O)c2ccccc2[nH]c1=O)c1ccco1	1%	0%	-3%	-3%	·	12%
O=C(/C=C/c1ccncc1)c1cc(Cl)ccc1O	1%	1%	4%	-1%[1.84 µM]	·	10%
CC(=O)COc1ccc2c(C)c(C)c(=O)oc2c1	?	6%	1%	?	-7%	?
CCN(CC(=O)Nc1ccc(NC(C)=O)cc1)C(=O)c1ccc2c(c1)S(=O)(=O)N=C1CCCCCN12	-10%	0%	11µM*	-1%	·	8%
Cc1cc(C(=O)COC(=O)c2ccc(O)cc2)c(C)n1-c1ccccc1F	?	?	2.4µM*	?	21%	?
COC(=O)c1sc(N2CCCCC2)c(C#N)c1N	7%	-5%	-17%	-5%	·	28%
COC(=O)Nc1nc2ccc(SC(C)C)cc2[nH]1	5.8µM*	20%	?	16%	?	?
CSc1ccccc1NC(=O)c1cnc2scc(C)n2c1=O	18µM*	0%	?	22%	?	?
CCNC(=O)/C(C#N)=C/c1c(N2CCN(c3cccc(Cl)c3)CC2)nc2c(C)cccn2c1=O	-1%	3%	1%	-2%	·	-12%
Cc1ccc(Cl)cc1NC(=O)C(NS(=O)(=O)c1ccc2c(c1)CCC(=O)N2)c1ccccc1 (configuration not stated)	·	·	-2%	·	-6%	·
Cc1nn(-c2ccccc2)c(C)c1C(=O)Oc1ccccc1	15%	28%	17µM*	?	·	?
Cc1ccc(/C(N)=N/OC(=O)CSc2ccccc2)cc1	?	2.5µM*	1.7µM*	3.5µM*	11µM*	?
O=C(c1ccc(F)cc1)c1cc2ccc(O)cc2oc1=O	?	28%	15µM*	15%	·	?
O=C(Nc1ccc(F)cc1)c1cc(-c2ccccn2)nc2c(Cl)cccc12	18%	-1%	0%	-7%	·	3%
COc1ccc([N+](=O)[O-])cc1NC(=O)Cc1noc2ccccc12	0%	1%	2%	-9%	-6%	13%
O=C1NC(c2ccccc2)=N/C1=C/c1ccco1	?	3.5µM*	2.1µM*	3.2µM*	13µM*	?
SMILES	ELG1 genotox	NPC1 promoter act	FLuc modulator	Rab9 promoter act	SMN2 splice up	ELG1 repair inh
CCOc1ccc(NC(=O)Cn2c(C)cc3ccccc3c2=O)cc1	·	·	5%	·	10%	·
Cc1cc(NC(=O)c2ccccc2)no1	?	?	24µM*	?	·	?
O=c1c2ccccc2nc(/C=C/c2cccc(Br)c2)n1CCCO	-8%	-8%	-16%	-4%	·	15µM*
Cc1ccc(Nc2cc(C)c3c(O)cccc3n2)cc1C	?	?	9.5µM*	?	·	?
CCCCN(C)C(=O)c1cc2cc3ccc(OC)cc3nc2s1	?	0.5µM*	0.76µM*	0.45µM*	6.3µM*	?
O=C(NN=C1CCCC1)c1ccc(Cl)cc1	-1%	15%	-3%	16%	·	-22%
CCc1ccccc1Nc1nc2ccccc2c2nncn12	·	·	-1%	·	-5%	·
O=C(O)c1cc(S(=O)(=O)O)cc(Nc2c3ccccc3nc3ccccc23)c1O	-4%	4%	8.5µM*	-5%	·	?
COc1ccc(NC(=O)C(Cc2cc(C)cc(C)c2)C(C)C(=O)O)cc1 (configuration not stated)	1%	3%	0%	3%	·	1%
CC(=O)Oc1ccc(/C=C2/C(=O)N(c3ccccc3)N=C2C)cc1	1%	-3%	24µM*	2%	·	-1%
O=C(Cn1cc(CCO)nn1)N1CCNCC1	1%	0%	-1%	0%	·	6%
COc1ccc(S(=O)(=O)N2CCN(CC(=O)Nc3c(C)n[nH]c3C)CC2)cc1OC	1%	·	·	·	·	-6%
COc1cc(C(CC(=O)Nc2cc(C)ccc2C)N2Cc3ccccc3C2=O)cc(OC)c1OC (configuration not stated)	·	·	0%	·	·	·
COc1cccc(-c2nnc(NC(=O)c3ccco3)s2)c1	16µM*	2.2µM*	7.6µM*	2.2µM*	·	?
CCCCCCCCCCOC(=O)NC1CCS(=O)(=O)C1 (configuration not stated)	-8%	-4%	-11%	0%	-29%	23µM*
Cc1ccc2nc(-c3ccccc3)cn2c1	?	0.11µM*	0.12µM*	?	0.5µM*	?
Cc1ccc(NCc2nc3ccccc3n2CCOc2ccccc2)cc1	?	4.5µM*	8.5µM*	2.5µM*	12%[1.84 µM]	?
CCN(CC)C(=O)CSc1nc2c(sc(=S)n2CC)c(=O)n1-c1ccccc1	2%	2%	2%	-3%	-20%	?
CCCCOCCCNc1ncnc2c1[nH]c1ccccc12	-13%	-11%	?	-22%	-83%	?
CCOC(=O)c1sc2nc(C)nc(Nc3ccc(OC)cc3)c2c1C	-2%	-1%	-3%	0%	-3%	6%
COc1cc(/C=C2\C(=O)N(CCC#N)N=C2C)ccc1OCC(=O)Nc1ccccc1	?	2%	11µM*	2%	16%	?
